# Measured values as given in paper PMC12820563, “FoxP3 forms a head-to-head dimer in vivo and stabilizes its multimerization on adjacent microsatellites”.
# Over roughly 16,000 sequences, “rpm ratio (pull-down/input)” has its median near 0.94; the highest 2% begin near 1.7. The entries come from a sample that favours the highest values as a whole.
# Target: T1, MBP-FoxP1dN (Mus musculus, UniProt P58462 326-579)
# T1 sequence: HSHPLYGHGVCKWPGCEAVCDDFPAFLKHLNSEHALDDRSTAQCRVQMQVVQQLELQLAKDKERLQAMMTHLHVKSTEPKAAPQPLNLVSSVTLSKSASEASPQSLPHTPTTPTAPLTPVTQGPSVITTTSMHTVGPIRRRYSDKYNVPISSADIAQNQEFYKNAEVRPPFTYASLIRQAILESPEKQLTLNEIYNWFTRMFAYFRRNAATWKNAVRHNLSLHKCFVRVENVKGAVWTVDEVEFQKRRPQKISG
# Assay: PD-seq (MBP pull-down with sequencing); 20 mM Tris-HCl pH 7.5, 100 mM NaCl, 1.5 mM MgCl2, 0.4 uM protein, 0.1 uM dsDNA library, 30 min, room temperature, amylose pull-down; high values mean tight binding
# Conditions: protein: recombinant; tags: His6-MBP; chain copies: 2; dsDNA, one strand shown
# Procedure, shortened: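 Mouse FoxP3 or FoxP1 fragment lacking the N-terminus, His6-MBP-tagged and expressed in E. coli, was incubated at 0.4 µM with 0.1 µM Klenow-filled degenerate double-stranded DNA library for 30 min at room temperature in Tris pH 7.5 buffer with NaCl and MgCl2. Complexes captured on amylose resin were washed three times and their DNA sequenced on Illumina. Binding is reads-per-million enrichment of pull-down over input, replicates pooled.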
row,Sequence,binding signal
1,GATGATTGTTCTCCCAGCTGATGAATTGCAAATATCGAGTAAACAAATTTTCCTAATCTTTCTGTTCAAGCGCCATCTAC,1.85 RPM ratio (pull-down/input)
2,GATGATTGTTCTCCCAGCTGATGAATTTAACGCCTCGAGTAAACAAATTTTCCTAATCTTTCTGTTCAAGCGCCATCTAC,0.91 RPM ratio (pull-down/input)
3,GATGATTGTTCTCCCAGCTGATGAATTGGCTATATCGAGTAAACAAATTTTCCTAATCTTTCTGTTCAAGCGCCATCTAC,0.923 RPM ratio (pull-down/input)
4,GATGATTGTTCTCCCAGCTGATGAATTATCCATTTCGAGTAAACAAATTTTCCTAATCTTTCTGTTCAAGCGCCATCTAC,0.915 RPM ratio (pull-down/input)
5,GATGATTGTTCTCCCAGCTGATGAATTCTTTGATTCGAGTAAACAAATTTTCCTAATCTTTCTGTTCAAGCGCCATCTAC,0.885 RPM ratio (pull-down/input)
6,GATGATTGTTCTCCCAGCTGATGAATTTTACAAATCGAGTAAACAAATTTTCCTAATCTTTCTGTTCAAGCGCCATCTAC,1.1 RPM ratio (pull-down/input)
7,GATGATTGTTCTCCCAGCTGATGAATTGACCTCCTCGAGTAAACAAATTTTCCTAATCTTTCTGTTCAAGCGCCATCTAC,0.877 RPM ratio (pull-down/input)
8,GATGATTGTTCTCCCAGCTGATGAATTGAGGTAGTCGAGTAAACAAATTTTCCTAATCTTTCTGTTCAAGCGCCATCTAC,0.86 RPM ratio (pull-down/input)
9,GATGATTGTTCTCCCAGCTGATGAATTCCATTACTCGAGTAAACAAATTTTCCTAATCTTTCTGTTCAAGCGCCATCTAC,0.874 RPM ratio (pull-down/input)
10,GATGATTGTTCTCCCAGCTGATGAATTTCGCCAGTCGAGTAAACAAATTTTCCTAATCTTTCTGTTCAAGCGCCATCTAC,0.805 RPM ratio (pull-down/input)
11,GATGATTGTTCTCCCAGCTGATGAATTTGATGTATCGAGTAAACAAATTTTCCTAATCTTTCTGTTCAAGCGCCATCTAC,1.25 RPM ratio (pull-down/input)
12,GATGATTGTTCTCCCAGCTGATGAATTACTGACCTCGAGTAAACAAATTTTCCTAATCTTTCTGTTCAAGCGCCATCTAC,0.91 RPM ratio (pull-down/input)
13,GATGATTGTTCTCCCAGCTGATGAATTCCAGGGTTCGAGTAAACAAATTTTCCTAATCTTTCTGTTCAAGCGCCATCTAC,0.729 RPM ratio (pull-down/input)
14,GATGATTGTTCTCCCAGCTGATGAATTTTTTGTCTCGAGTAAACAAATTTTCCTAATCTTTCTGTTCAAGCGCCATCTAC,0.905 RPM ratio (pull-down/input)
15,GATGATTGTTCTCCCAGCTGATGAATTATTTGTATCGAGTAAACAAATTTTCCTAATCTTTCTGTTCAAGCGCCATCTAC,2 RPM ratio (pull-down/input)
16,GATGATTGTTCTCCCAGCTGATGAATTACTCGTCTCGAGTAAACAAATTTTCCTAATCTTTCTGTTCAAGCGCCATCTAC,0.904 RPM ratio (pull-down/input)
17,GATGATTGTTCTCCCAGCTGATGAATTCTGTATTTCGAGTAAACAAATTTTCCTAATCTTTCTGTTCAAGCGCCATCTAC,1.18 RPM ratio (pull-down/input)
18,GATGATTGTTCTCCCAGCTGATGAATTGAGATCATCGAGTAAACAAATTTTCCTAATCTTTCTGTTCAAGCGCCATCTAC,0.904 RPM ratio (pull-down/input)

row,Sequence,binding signal
1,GATGATTGTTCTCCCAGCTGATGAATTATTTTTGTCGAGTAAACAAATTTTCCTAATCTTTCTGTTCAAGCGCCATCTAC,1.37 RPM ratio (pull-down/input)
2,GATGATTGTTCTCCCAGCTGATGAATTGCTTTTATCGAGTAAACAAATTTTCCTAATCTTTCTGTTCAAGCGCCATCTAC,1.26 RPM ratio (pull-down/input)
3,GATGATTGTTCTCCCAGCTGATGAATTTATGATATCGAGTAAACAAATTTTCCTAATCTTTCTGTTCAAGCGCCATCTAC,1.33 RPM ratio (pull-down/input)
4,GATGATTGTTCTCCCAGCTGATGAATTATTACGTTCGAGTAAACAAATTTTCCTAATCTTTCTGTTCAAGCGCCATCTAC,1.21 RPM ratio (pull-down/input)
5,GATGATTGTTCTCCCAGCTGATGAATTTGTTATCTCGAGTAAACAAATTTTCCTAATCTTTCTGTTCAAGCGCCATCTAC,1.76 RPM ratio (pull-down/input)
6,GATGATTGTTCTCCCAGCTGATGAATTCTTCATGTCGAGTAAACAAATTTTCCTAATCTTTCTGTTCAAGCGCCATCTAC,0.907 RPM ratio (pull-down/input)
7,GATGATTGTTCTCCCAGCTGATGAATTTTACGTTTCGAGTAAACAAATTTTCCTAATCTTTCTGTTCAAGCGCCATCTAC,0.852 RPM ratio (pull-down/input)
8,GATGATTGTTCTCCCAGCTGATGAATTAAAAAGTTCGAGTAAACAAATTTTCCTAATCTTTCTGTTCAAGCGCCATCTAC,0.935 RPM ratio (pull-down/input)
9,GATGATTGTTCTCCCAGCTGATGAATTGCCTAGTTCGAGTAAACAAATTTTCCTAATCTTTCTGTTCAAGCGCCATCTAC,0.959 RPM ratio (pull-down/input)
10,GATGATTGTTCTCCCAGCTGATGAATTGGACAAATCGAGTAAACAAATTTTCCTAATCTTTCTGTTCAAGCGCCATCTAC,1.05 RPM ratio (pull-down/input)
11,GATGATTGTTCTCCCAGCTGATGAATTACTGTTTTCGAGTAAACAAATTTTCCTAATCTTTCTGTTCAAGCGCCATCTAC,2.6 RPM ratio (pull-down/input)
12,GATGATTGTTCTCCCAGCTGATGAATTGTATTTTTCGAGTAAACAAATTTTCCTAATCTTTCTGTTCAAGCGCCATCTAC,1.8 RPM ratio (pull-down/input)
13,GATGATTGTTCTCCCAGCTGATGAATTTTTTTAGTCGAGTAAACAAATTTTCCTAATCTTTCTGTTCAAGCGCCATCTAC,1.05 RPM ratio (pull-down/input)
14,GATGATTGTTCTCCCAGCTGATGAATTGTCTATTTCGAGTAAACAAATTTTCCTAATCTTTCTGTTCAAGCGCCATCTAC,1.31 RPM ratio (pull-down/input)
15,GATGATTGTTCTCCCAGCTGATGAATTTTTGACATCGAGTAAACAAATTTTCCTAATCTTTCTGTTCAAGCGCCATCTAC,1.09 RPM ratio (pull-down/input)
16,GATGATTGTTCTCCCAGCTGATGAATTGGTCAGGTCGAGTAAACAAATTTTCCTAATCTTTCTGTTCAAGCGCCATCTAC,0.794 RPM ratio (pull-down/input)
17,GATGATTGTTCTCCCAGCTGATGAATTTGTTGGTTCGAGTAAACAAATTTTCCTAATCTTTCTGTTCAAGCGCCATCTAC,2.02 RPM ratio (pull-down/input)
